Inconclusive results are not listed. Active and inactive are the calls of the source. Unless noted, calls come from the whole dose curve; as a rule, active = well fitted curve in the direction sought with a large enough effect; inconclusive = small, poorly fitted or top-dose-only effect, or another doubt; inactive = no such curve, though single readings can be large; an effect the other way counts as inactive or inconclusive.
Columns and labels:
[1] = biological target: Lysosomal acid glucosylceramidase (Homo sapiens) (UniProt P04062); test: Glucocerebrosidase-p2 (AID 348; in the data active = potency below about 10 µM; note: potency is the fitted concentration of half-maximal effect); conditions: purified GBA, blue fluorogenic substrate, 40 min
Summary of the method: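 Compounds titrated from 0.6 nM upwards against 0.2 nM enzyme in pH 5.9 citric acid/KH2PO4, taurocholate, tween-20; blue fluorogenic substrate 80 uM, 40 min room temperature, stopped and read Ex 365/Em 440 for AC50.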

[2] = AP1 Signaling Pathway (AID 357; active = well fitted curve in either direction with a large enough effect, not every such curve was filed as active; note: % is set by controls: 0 for no effect and ±100 for the full control effect); conditions: ME-180 AP-1-bla reporter, EGF-induced, beta-lactamase ratio, 5 h; at 7.69 µM (top of the series) unless noted
Summary of the method: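 AP-1-bla ME-180 cells with beta-lactamase reporter under AP-1 response element, stimulated with EC50 EGF; compounds titrated, 5 hours at 37 degrees Celsius. CCF4 read at 460/530 nm ratio; positive and negative modulators judged by AC50.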

[3] = biological target: Cytochrome P450 1A2 (Homo sapiens) (UniProt P05177); test: p450-cyp1a2 (AID 410; calls by dose curve; note: potency is the fitted concentration of half-maximal effect); conditions: recombinant CYP1A2, luciferin-ME demethylation, luminescence; series mostly up to 57 µM
Summary of the method: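 Luminescent readout of luciferin formed from Luciferin-ME by human CYP1A2; data normalized against complete inhibition by 57 uM furafylline. Enzyme 20nM, substrate 100uM at Km, 100mM KPO4 buffer, 60 min reaction at room temperature.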

[4] = NFAT Signaling Pathway (AID 444; active = well fitted curve in either direction with a large enough effect, not every such curve was filed as active;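 note: carbachol stimulus at about its EC50 of 1 µM final; % is set by controls: 0 for no effect and ±100 for the full control effect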); conditions: Jurkat NFAT-bla M1, carbachol, beta-lactamase ratio, 5 h; at 7.69 µM (top of the series) unless noted
Summary of the method: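 Jurkat cells with NFAT-driven β-lactamase reporter and co-expressed M1 receptor, stimulated with carbachol (final 1 uM, ~EC50), compound titration, 5 h at 37 °C. CCF4 loaded 1 h at RT; 460/530 nm ratio gave %activity and AC50.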

[5] = Stat Signaling Pathway (AID 446; active = well fitted curve in either direction with a large enough effect, not every such curve was filed as active;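 note: ME-180 cervical cancer cells given 40 pM IL-6 alongside compound; SIE-controlled beta-lactamase reporter measured as 460/530 nm FRET emission ratio; % is set by controls: 0 for no effect and ±100 for the full control effect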); conditions: ME-180 SIE beta-lactamase reporter, IL-6 stimulated, 5 h; at 7.69 µM (top of the series) unless noted
Summary of the method: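 ME-180 SIE-bla cells; overnight plating; cpd + IL-6 40 pM, 5 h, 37 C; LiveBLAzer 2.5 h RT; 460/530 nm emission ratio. Normalized to 300 pM IL-6 and 125 nM JAK inhibitor controls.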

[6] = biological target: Glucocorticoid receptor (Homo sapiens) (UniProt P04150); test: GR-GFP Redistribution (AID 450;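 active = compounds whose dose series gives a full or clear partial fitted curve of increased nuclear translocation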; note: potency is the fitted concentration of half-maximal effect); conditions: U2OS GR-GFP nuclear translocation, laser cytometry, 2 h
[7] = biological target: Glucocorticoid receptor (Homo sapiens) (UniProt P04150); test: GR-EFC Redistribution (AID 451; calls by dose curve; note: potency is the fitted concentration of half-maximal effect); conditions: CHO-K1 GR-EFC translocation, beta-gal luminescence, 2 h
Summary of the method: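 CHO-K1 cells expressing nuclear EA and GR-ED fragments of b-gal; compounds titrated up to 46 uM final, 2 h at 37 C. GR nuclear translocation read as complemented b-gal luminescence after 1 h RT detection.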

[8] = biological target: Mitogen-activated protein kinase 10 (Mus musculus) (UniProt Q61831); test: JNK3 AlphaScreen Assay (AID 530; active = well fitted curve in either direction with a large enough effect, not every such curve was filed as active;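 note: kinase came from lysate of stimulated human HepG2 cells; signal reports phosphorylation of biotinylated GST-cJun 1-79 at Ser73 with 10 µM ATP; % is set by controls: 0 for no effect and ±100 for the full control effect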); conditions: JNK3 lysate, c-Jun phosphorylation; series mostly up to 57.1 µM
Summary of the method: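 Pre-activated (IL-1β/TNFα) JNK3 in HepG2 lysates phosphorylates biotin-GST-cJun(1-79), 10 uM ATP; anti-phospho-cJun(Ser73) AlphaScreen read at room temperature, pH 7.6 Tris buffer. Compounds pre-incubated 15 min as titrations.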

[9] = biological target: 3',5'-cyclic-AMP phosphodiesterase 4B (Homo sapiens) (UniProt Q07343); test: qHTS Assay for Inhibitors of PDE-IV (AID 607; active = well fitted activation curve with a large enough effect in the main read-out, with a control signal flat, not every such curve was filed as active; note: % of control where 0% means no effect); conditions: HEK293 ACTOne CNG channel cells, membrane potential fluorescence; series mostly up to 22.9 µM
Summary of the method: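 ACTOne HEK293 cells carry a modified cAMP-gated CNG channel and express endogenous PDE4; plated 1000 cells/well, compounds up to 22.9 uM final. Membrane-potential dye fluorescence (ex 535/em 590) was read; parental cells received 10 uM forskolin + 100 uM RO 20-1724.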

[10] = biological target: Cytochrome P450 3A4 (Homo sapiens) (UniProt P08684); test: qHTS Assay for Activators of Cytochrome P450 3A4 (AID 885); conditions: recombinant CYP3A4, Luciferin-PPXE luminescence, 60 min; series mostly up to 57.1 µM; note: nearly all actives have a fitted effect of over 65% in size
Summary of the method: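 20nM CYP3A4 + 25uM Luciferin-PPXE (=KM), 200mM KPO4; cpd 10 min RT; NADPH regen, 60 min RT; stop w/ detection buffer, 20 min; luminescence. Normalized to 57 uM ketoconazole.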

[11] = qHTS Assay for Lipid Storage Modulators (AID 1519; calls by dose curve); conditions: Drosophila S3 cells, BODIPY lipid droplet/cell ratio, laser cytometry, cells loaded with oleic acid; for activity change, negative = inhibition: at 57.5 µM (top of the series)
Summary of the method: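 Cells seeded at 5,000 per well were treated with compounds over a concentration series and loaded with oleic acid (400 uM, as added). Lipid droplet fluorescence (488 nm excitation, 500-530 nm channel) was read by laser-scanning cytometry and normalized to 20 uM Triacsin C.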

[12] = biological target: Dual specificity protein kinase CLK4 (Homo sapiens) (UniProt Q9HAZ1); test: qHTS Assay for Inhibitors of CDC-like Kinase 4 (Kinase-Glo Assay) (AID 1770); conditions: recombinant Clk4, Kinase-Glo ATP depletion luminescence; series mostly up to 66.7 µM; note: nearly all actives have a fitted effect of over 65% in size; note: potency is the fitted concentration of half-maximal effect
Summary of the method: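 Substrate mix (RS peptide 100 uM, ATP 1 uM) dispensed, compound pinned in, then Clk4 added to 25 nM final. Incubated 4.5 h at RT; Kinase-Glo reagent added, luminescence read after 5 min.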

[13] = biological target: Dual specificity protein kinase CLK4 (Homo sapiens) (UniProt Q9HAZ1); test: qHTS Assay for Inhibitors of CDC-like Kinase 4 (ADP-Glo Assay) (AID 1771); conditions: recombinant CLK4, ADP-Glo luminescence; series mostly up to 80 µM; note: nearly all actives have a fitted effect of over 70% in size; note: potency is the fitted concentration of half-maximal effect
Summary of the method: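 Luminescence from ADP-Glo reports ADP produced by 25 nM Clk4 acting on 100 uM RS repeat peptide with 1 uM ATP over 1 hr at room temperature; residual ATP is depleted before ADP is converted to ATP for detection.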

[14] = biological target: Ubiquitin carboxyl-terminal hydrolase 1 (Homo sapiens) (UniProt O94782); test: Inhibitors of USP1/UAF1: Pilot qHTS (AID 504865); conditions: purified USP1/UAF1, Ub-rhodamine cleavage fluorescence; series mostly up to 54.9 µM; note: nearly all actives have a fitted effect of over 35% in size; note: potency is the fitted concentration of half-maximal effect
Summary of the method: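 In 50mM HEPES pH 7.8 containing 0.5mM EDTA, 1mM TCEP, 0.1 mg/ml BSA and 0.01% Tween-20, 1nM USP1/UAF1 is exposed to compound for 15 min, then Ub-Rho (150nM final) is added and fluorescence is read over time.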

[15] = biological target: Cytochrome P450 3A4 (Homo sapiens) (UniProt P08684); test: qHTS Assay for Inhibitors and Substrates of Cytochrome P450 3A4 (AID 884); conditions: recombinant CYP3A4, Luciferin-PPXE luminescence; series mostly up to 57.1 µM; note: potency is the fitted concentration of half-maximal effect; nearly all actives have a fitted effect of over 50% in size
Summary of the method: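 20 nM human CYP3A4 with 25 uM Luciferin-PPXE (at KM) in 200 mM KPO4, preincubated 10 min with compound; NADPH regeneration started a 60 min RT reaction. Luciferin detected by luminescence, normalized to 57 uM ketoconazole as full inhibition.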

[16] = biological target: Cytochrome P450 2C19 (Homo sapiens) (UniProt P33261); test: qHTS Assay for Inhibitors and Substrates of Cytochrome P450 2C19 (AID 899); conditions: recombinant CYP2C19, luciferin-H EGE luminescence; series mostly up to 57.1 µM; note: potency is the fitted concentration of half-maximal effect; nearly all actives have a fitted effect of over 60% in size
Summary of the method: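 5 nM human CYP2C19 with 10uM Luciferin-H EGE (at KM) in 50mM KPO4, compound preincubated 10 min at 37C, then NADPH regeneration for 60 min at 37C. Luciferin read by luminescence after detection reagent; normalized to 57uM ketoconazole as full inhibition.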

[17] = biological target: Dual specificity protein kinase CLK4 (Homo sapiens) (UniProt Q9HAZ1); test: qHTS Assay for Inhibitors of CDC-like Kinase 4 (ADP-FP Assay) (AID 1795); conditions: Transcreener ADP fluorescence polarization; series mostly up to 50 µM; note: nearly all actives have a fitted effect of over 60% in size; note: potency is the fitted concentration of half-maximal effect
Summary of the method: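 Clk4 6.25 nM; RS peptide 100 uM; ATP 1 uM; 25 mM Tris pH 7.5, 10 mM MgCl2; 1 h reaction. ADP detected via antibody/orange tracer FP displacement; TG003 positive control.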

[18] = Confirmation and Secondary Assay for Modulators of Hemoglobin Beta Chain Splicing at IVS2 705 locus (AID 930); conditions: HeLa EGFP-705 splicing reporter, GFP fluorescence, 48 h; series mostly up to 38.3 µM;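 note: HeLa cells stably expressing the EGFP-705 splicing reporter; GFP fluorescence per well restored by corrected splicing of the IVS2-705 intron in EGFP; % of control where 0% means no effect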
Summary of the method: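 First, HeLa EGFP-705 cells are seeded at 500/well in Optimem with 2% FCS and left overnight. Next, compound or DMSO is added for 2 days. Finally wells are laser-scanned and total peak GFP intensity scored.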

[19] = measured here: cell count channel max response
[20] = measured here: lipid channel max response

Sequence of Lysosomal acid glucosylceramidase (Homo sapiens) (P04062 whole entry, looked up): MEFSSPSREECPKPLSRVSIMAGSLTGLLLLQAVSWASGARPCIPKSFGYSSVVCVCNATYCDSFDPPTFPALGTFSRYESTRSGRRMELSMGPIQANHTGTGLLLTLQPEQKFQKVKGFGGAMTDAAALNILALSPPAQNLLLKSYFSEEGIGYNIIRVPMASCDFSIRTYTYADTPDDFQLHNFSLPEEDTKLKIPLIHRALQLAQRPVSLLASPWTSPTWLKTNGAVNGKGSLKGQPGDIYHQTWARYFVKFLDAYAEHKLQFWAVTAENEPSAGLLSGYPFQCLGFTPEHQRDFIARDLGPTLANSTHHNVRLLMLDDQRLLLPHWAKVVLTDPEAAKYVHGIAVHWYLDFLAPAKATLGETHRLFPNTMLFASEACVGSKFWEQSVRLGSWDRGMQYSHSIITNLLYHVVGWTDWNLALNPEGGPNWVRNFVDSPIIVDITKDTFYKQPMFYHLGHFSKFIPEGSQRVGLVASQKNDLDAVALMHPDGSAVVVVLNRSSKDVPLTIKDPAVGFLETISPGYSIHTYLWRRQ
Sequence of Cytochrome P450 1A2 (Homo sapiens) (P05177 whole entry, looked up): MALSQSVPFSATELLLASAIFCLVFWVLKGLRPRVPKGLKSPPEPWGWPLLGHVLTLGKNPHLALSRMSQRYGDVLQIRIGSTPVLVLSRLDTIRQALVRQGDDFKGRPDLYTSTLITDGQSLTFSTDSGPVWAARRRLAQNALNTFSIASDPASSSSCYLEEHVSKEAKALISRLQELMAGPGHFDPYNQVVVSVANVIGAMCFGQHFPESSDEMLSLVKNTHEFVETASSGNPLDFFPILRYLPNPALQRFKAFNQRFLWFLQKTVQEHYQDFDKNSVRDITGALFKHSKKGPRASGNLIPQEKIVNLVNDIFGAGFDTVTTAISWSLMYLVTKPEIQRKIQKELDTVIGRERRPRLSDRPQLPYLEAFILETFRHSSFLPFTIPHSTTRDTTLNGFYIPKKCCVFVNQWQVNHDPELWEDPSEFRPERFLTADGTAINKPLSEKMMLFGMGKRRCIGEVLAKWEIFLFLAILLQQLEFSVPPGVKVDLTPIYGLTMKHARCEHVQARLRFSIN
Sequence of 3',5'-cyclic-AMP phosphodiesterase 4B (Homo sapiens) (Q07343 whole entry, looked up): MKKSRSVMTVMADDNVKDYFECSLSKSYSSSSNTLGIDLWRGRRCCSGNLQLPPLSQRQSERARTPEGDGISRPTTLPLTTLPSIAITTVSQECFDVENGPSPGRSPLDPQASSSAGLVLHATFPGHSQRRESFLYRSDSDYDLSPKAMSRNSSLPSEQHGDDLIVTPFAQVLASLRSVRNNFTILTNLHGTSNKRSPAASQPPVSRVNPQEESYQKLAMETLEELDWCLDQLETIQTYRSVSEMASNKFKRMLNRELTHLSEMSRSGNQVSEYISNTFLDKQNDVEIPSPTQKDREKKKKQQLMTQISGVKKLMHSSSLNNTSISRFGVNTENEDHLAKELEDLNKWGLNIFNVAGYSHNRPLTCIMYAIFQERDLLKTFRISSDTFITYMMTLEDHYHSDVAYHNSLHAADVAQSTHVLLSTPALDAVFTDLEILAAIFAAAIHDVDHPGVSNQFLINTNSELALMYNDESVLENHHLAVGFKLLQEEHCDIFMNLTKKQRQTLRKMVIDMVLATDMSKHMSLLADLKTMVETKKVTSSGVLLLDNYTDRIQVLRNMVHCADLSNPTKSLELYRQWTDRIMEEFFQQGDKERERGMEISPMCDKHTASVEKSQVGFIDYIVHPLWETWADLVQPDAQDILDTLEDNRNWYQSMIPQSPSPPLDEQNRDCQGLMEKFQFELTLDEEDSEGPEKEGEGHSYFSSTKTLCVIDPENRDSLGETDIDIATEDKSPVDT
Sequence of Glucocorticoid receptor (Homo sapiens) (P04150 whole entry, looked up, the tested form may be a part): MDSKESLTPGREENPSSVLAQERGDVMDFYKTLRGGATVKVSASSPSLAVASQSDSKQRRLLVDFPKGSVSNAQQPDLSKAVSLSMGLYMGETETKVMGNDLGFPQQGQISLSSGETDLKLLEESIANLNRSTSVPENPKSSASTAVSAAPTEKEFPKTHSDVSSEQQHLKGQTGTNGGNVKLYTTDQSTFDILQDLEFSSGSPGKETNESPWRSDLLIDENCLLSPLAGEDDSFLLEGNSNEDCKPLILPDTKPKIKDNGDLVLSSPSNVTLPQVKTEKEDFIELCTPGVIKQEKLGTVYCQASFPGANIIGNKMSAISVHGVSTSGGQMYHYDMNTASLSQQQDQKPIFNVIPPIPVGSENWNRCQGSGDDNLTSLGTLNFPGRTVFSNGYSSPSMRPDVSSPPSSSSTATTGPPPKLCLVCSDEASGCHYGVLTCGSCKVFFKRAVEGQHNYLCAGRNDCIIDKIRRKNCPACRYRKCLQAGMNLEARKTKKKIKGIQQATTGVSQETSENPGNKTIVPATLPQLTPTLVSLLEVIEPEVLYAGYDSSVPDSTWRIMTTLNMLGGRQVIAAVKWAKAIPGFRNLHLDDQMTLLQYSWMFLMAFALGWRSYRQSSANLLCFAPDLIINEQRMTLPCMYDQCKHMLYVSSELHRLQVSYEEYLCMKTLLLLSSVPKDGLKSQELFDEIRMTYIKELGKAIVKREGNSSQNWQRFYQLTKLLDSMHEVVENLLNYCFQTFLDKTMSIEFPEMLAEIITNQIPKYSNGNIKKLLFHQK
Sequence of Ubiquitin carboxyl-terminal hydrolase 1 (Homo sapiens) (O94782 whole entry, looked up): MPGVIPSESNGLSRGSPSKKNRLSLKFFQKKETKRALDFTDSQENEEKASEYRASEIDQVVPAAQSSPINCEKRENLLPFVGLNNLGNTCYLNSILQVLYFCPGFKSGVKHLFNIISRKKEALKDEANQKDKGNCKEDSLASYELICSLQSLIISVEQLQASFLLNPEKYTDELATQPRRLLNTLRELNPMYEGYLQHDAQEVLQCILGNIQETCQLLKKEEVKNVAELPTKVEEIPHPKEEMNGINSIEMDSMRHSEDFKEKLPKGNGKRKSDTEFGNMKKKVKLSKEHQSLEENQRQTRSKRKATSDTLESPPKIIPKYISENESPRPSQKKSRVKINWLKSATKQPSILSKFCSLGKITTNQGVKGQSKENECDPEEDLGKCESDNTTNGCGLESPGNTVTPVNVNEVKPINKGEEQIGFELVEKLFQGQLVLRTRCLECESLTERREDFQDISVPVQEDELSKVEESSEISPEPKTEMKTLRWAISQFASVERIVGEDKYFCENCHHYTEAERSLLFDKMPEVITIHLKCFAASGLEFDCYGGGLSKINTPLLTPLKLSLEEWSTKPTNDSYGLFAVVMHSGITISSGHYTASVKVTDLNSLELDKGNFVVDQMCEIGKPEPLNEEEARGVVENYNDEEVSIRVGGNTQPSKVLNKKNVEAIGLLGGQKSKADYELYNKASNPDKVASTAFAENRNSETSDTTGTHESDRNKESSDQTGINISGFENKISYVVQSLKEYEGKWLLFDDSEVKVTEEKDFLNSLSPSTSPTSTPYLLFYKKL
Sequence of Dual specificity protein kinase CLK4 (Homo sapiens) (Q9HAZ1 whole entry, looked up): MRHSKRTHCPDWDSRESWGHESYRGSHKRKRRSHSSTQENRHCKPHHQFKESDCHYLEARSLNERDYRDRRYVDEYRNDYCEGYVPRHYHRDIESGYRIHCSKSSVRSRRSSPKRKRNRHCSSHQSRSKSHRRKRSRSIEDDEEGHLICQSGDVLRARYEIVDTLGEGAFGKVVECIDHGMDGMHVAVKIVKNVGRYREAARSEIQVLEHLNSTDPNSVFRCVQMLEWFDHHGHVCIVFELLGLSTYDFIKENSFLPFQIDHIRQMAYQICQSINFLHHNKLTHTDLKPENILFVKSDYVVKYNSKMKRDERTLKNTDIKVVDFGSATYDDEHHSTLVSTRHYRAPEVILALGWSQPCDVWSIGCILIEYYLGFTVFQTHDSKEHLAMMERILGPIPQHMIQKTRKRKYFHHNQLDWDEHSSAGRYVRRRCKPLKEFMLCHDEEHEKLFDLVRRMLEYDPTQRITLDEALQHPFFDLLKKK
Sequence of Cytochrome P450 2C19 (Homo sapiens) (P33261 whole entry, looked up): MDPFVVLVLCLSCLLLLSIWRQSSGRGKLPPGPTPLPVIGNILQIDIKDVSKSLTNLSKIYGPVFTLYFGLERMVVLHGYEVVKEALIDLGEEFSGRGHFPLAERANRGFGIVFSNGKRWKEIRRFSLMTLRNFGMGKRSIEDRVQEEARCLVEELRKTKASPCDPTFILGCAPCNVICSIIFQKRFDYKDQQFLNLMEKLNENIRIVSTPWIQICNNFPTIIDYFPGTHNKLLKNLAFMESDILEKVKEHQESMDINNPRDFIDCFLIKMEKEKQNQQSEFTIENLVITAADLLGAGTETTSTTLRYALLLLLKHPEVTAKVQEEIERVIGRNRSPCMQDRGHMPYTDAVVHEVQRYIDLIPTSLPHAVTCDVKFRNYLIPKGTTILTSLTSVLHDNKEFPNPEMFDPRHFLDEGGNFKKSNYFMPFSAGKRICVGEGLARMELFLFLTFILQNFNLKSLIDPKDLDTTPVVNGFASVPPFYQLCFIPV
Sequence of Cytochrome P450 3A4 (Homo sapiens) (P08684 whole entry, looked up): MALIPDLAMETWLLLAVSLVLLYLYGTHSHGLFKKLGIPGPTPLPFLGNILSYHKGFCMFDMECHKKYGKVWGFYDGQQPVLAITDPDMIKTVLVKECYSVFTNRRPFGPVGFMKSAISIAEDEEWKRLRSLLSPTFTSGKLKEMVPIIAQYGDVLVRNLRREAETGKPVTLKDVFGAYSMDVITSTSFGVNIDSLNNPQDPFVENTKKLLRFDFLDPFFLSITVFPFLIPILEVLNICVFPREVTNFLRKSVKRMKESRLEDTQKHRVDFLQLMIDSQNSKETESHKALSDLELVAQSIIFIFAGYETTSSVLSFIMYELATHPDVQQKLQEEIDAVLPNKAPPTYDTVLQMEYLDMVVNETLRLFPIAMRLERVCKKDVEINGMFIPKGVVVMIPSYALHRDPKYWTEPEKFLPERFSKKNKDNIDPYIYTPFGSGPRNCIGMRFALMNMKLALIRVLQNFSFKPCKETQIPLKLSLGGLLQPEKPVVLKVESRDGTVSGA

Structure (SMILES) | Potency [1] | activity change, negative = inhibition [2] | Potency [3] | activity change, negative = inhibition [4] | activity, negative = inhibition [5] | Potency [6] | Potency [7] | Potency [8] | Potency [9] | Potency [10] | activity change, negative = inhibition [11] | max response [11, 19] | max response [11, 20] | Potency [12] | Potency [13] | Potency [14] | Potency [15] | Potency [16] | Potency [17] | outcome [18]
COc1ccccc1-c1ccc2ncnc(NCc3cnc(C)cn3)c2c1 | > 11.4 µM (inactive) | -23.9% (inactive) | 6.31 µM (active) | 3.25% (inactive) | -25.2% (inactive) | > 46 µM (inactive) | > 46 µM (inactive) | inactive | inactive | inactive | 2.78% (inactive) | 13.2% | 14% | 15.8 µM (active) | 17.8 µM (active) | inactive |  |  |  | 
COc1ccc(CNc2ncnc3ccc(-c4ccc(N(C)C)cc4)cc23)c(OC)c1 |  |  | 2.51 µM (active) |  | -9.37% (inactive) | > 46 µM (inactive) | > 46 µM (inactive) |  | inactive | inactive | 3.77% (inactive) | -26.6% | -24.8% | inactive |  | inactive | 3.98 µM (active) | 3.98 µM (active) | inactive | 
Clc1ccccc1-c1ccc2ncnc(NC3CCNCC3)c2c1 | > 11.4 µM (inactive) |  | 15.8 µM (active) | -8.44% (inactive) | -0.786% (inactive) |  | > 46 µM (inactive) | inactive | inactive |  | 1.65% (inactive) | 0.483% | 1.92% | 25.1 µM (active) | 22.4 µM (active) | inactive |  | 3.98 µM (active) |  | 
COc1ccc(CNc2ncnc3ccc(-c4ccc(C(=O)N(C)C)cc4)cc23)c(OC)c1 | > 11.4 µM (inactive) | -13.6% (inactive) |  | 28.3% (inactive) | -9.48% (inactive) | > 46 µM (inactive) | > 46 µM (inactive) | inactive |  | inactive | 1.13% (inactive) | 11.2% | 9.92% | inactive |  | inactive | 2.51 µM (active) |  | inactive | 
Cc1noc(C)c1-c1nc(NC2CCNCC2)c2ccccc2n1 |  | 34.4% (inactive) | 5.01 µM (active) | 26.2% (inactive) | 6.06% (inactive) | > 46 µM (inactive) | > 46 µM (inactive) | inactive | inactive |  | 4.9% (inactive) | 11.4% | 12.7% | 25.1 µM (active) | 28.2 µM (active) | inactive |  |  |  | 
COCCn1c(=O)c(-c2ccc(Cl)cc2)nc2cnc(N3CCNCC3)nc21 | > 11.4 µM (inactive) |  |  |  |  | > 9.22 µM (inactive) | > 46 µM (inactive) | inactive | inactive |  | 5.4% (inactive) | 20.2% | 21.3% | inactive | inactive | inactive |  |  | inactive | 
COc1ccc(CNc2ncnc3ccc(-c4ccoc4)cc23)c(OC)c1 |  |  | 1.58 µM (active) | 4.83% (inactive) | -19.6% (inactive) | > 46 µM (inactive) | > 46 µM (inactive) | inactive |  | inactive | -9.76% (inactive) | 19.6% | 6.18% | 0.708 µM (active) | 1 µM (active) | inactive | 3.16 µM (active) | 7.94 µM (active) | 282 nM (active) | 
N#CCCn1c(=O)c(-c2ccc(F)cc2)nc2cnc(OCc3ccccc3)nc21 | > 11.4 µM (inactive) |  | 1.58 µM (active) | -4.49% (inactive) | -20.1% (inactive) | > 9.22 µM (inactive) | > 46 µM (inactive) | inactive | inactive | inactive | -1.54% (inactive) | 0.762% | -3.12% | inactive |  | inactive |  |  |  | 
COc1ccccc1-c1ccc2ncnc(NCCN3CCOCC3)c2c1 |  |  | 15.8 µM (active) | 5.89% (inactive) | -7.65% (inactive) | > 46 µM (inactive) | > 46 µM (inactive) | inactive | inactive | inactive | -9.29% (inactive) | -4.88% | -15.2% | 14.1 µM (active) | 17.8 µM (active) | inactive | 7.94 µM (active) |  |  | 
N#Cc1cccc(-c2ccc3ncnc(NCc4ccccc4)c3c2)c1 | > 11.4 µM (inactive) |  | 0.1 µM (active) |  | -18.2% (inactive) | > 46 µM (inactive) | > 46 µM (inactive) | inactive |  | inactive | -0.0166% (inactive) | 4.36% | 2.9% |  | 8.91 µM (active) | 15.8 µM (active) |  |  |  | 
CN1CCN(c2ccnc(-c3ccc(N(C)C)cc3)n2)CC1 | > 11.4 µM (inactive) | -4.67% (inactive) | 0.794 µM (active) | 6.45% (inactive) | -0.21% (inactive) | > 46 µM (inactive) | > 46 µM (inactive) | inactive | inactive | inactive | 10.5% (inactive) | 22.6% | 29.9% |  |  |  |  |  | inactive | 
COc1cc2c(cc1OC)C1Cc3ccc(OC)c(OC)c3CN1CC2 (stereo unspecified) |  |  |  |  |  |  |  |  |  | inactive | 8.32% (inactive) | 12.8% | 22.2% |  |  |  |  |  |  | inactive
